Assay results as given in PubChem BioAssay AID1159580 (chemical genetic matrix, 2015).
Screen size: about 5,500 compounds; about 2,000 (36%) were called active. Roughly 18% stayed inconclusive and do not appear here. No stated cut-off is given here; in the data, active means normalized growth mostly below about 0.91 (no sharp cut-off); inconclusive means no clear call, values can overlap the other calls; inactive means mostly above about 0.92. The list shows a part of the results.

Experiment: chemical genetic growth profiling, strain panel (AID 1159580);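 further: tested at 20 µM; growth read once vehicle control cultures reached saturation at 30 °C; 1 = growth at the plate median or of vehicle wells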
Details: growth OD
[1] = S. cerevisiae deletion strains, locus YAL013W, strain DEP1, stronger effect = lower value
[2] = S. cerevisiae deletion strains, locus YBR229C, strain ROT2, stronger effect = lower value
[3] = S. cerevisiae deletion strains, locus YDL101C, strain DUN1, stronger effect = lower value
[4] = S. cerevisiae deletion strains, locus YDR150W, strain NUM1, stronger effect = lower value
[5] = S. cerevisiae deletion strains, locus YEL061C, strain CIN8, stronger effect = lower value
[6] = S. cerevisiae deletion strains, locus YGR078C, strain PAC10, stronger effect = lower value
[7] = S. cerevisiae deletion strains, locus YHR030C, strain SLT2, stronger effect = lower value
[8] = S. cerevisiae deletion strains, locus YHR087W, strain rtc3, stronger effect = lower value
[9] = S. cerevisiae deletion strains, locus YJL187C, strain SWE1, stronger effect = lower value
[10] = S. cerevisiae deletion strains, locus YJR043C, strain POL32, stronger effect = lower value
[11] = S. cerevisiae deletion strains, locus YJR075W, strain HOC1, stronger effect = lower value
[12] = S. cerevisiae deletion strains, locus YLR039C, strain RIC1, stronger effect = lower value
[13] = S. cerevisiae deletion strains, locus YLR058C, strain SHM2 (second series), stronger effect = lower value
[14] = S. cerevisiae deletion strains, locus YLR085C, strain ARP6, stronger effect = lower value
[15] = S. cerevisiae deletion strains, locus YLR262C, strain YPT6, stronger effect = lower value
[16] = S. cerevisiae deletion strains, locus YML094W, strain GIM5, stronger effect = lower value
[17] = S. cerevisiae deletion strains, locus YMR219W, strain ESC1, stronger effect = lower value
[18] = S. cerevisiae deletion strains, locus YMR263W, strain SAP30, stronger effect = lower value
[19] = S. cerevisiae deletion strains, locus YMR307W, strain GAS1, stronger effect = lower value
[20] = S. cerevisiae deletion strains, locus YNL153C, strain GIM3, stronger effect = lower value
[21] = S. cerevisiae deletion strains, locus YNL298W, strain CLA4 (second series), stronger effect = lower value
[22] = S. cerevisiae deletion strains, locus YNL322C, strain KRE1, stronger effect = lower value
[23] = S. cerevisiae deletion strains, locus YNR030W, strain Alg12, stronger effect = lower value
[24] = S. cerevisiae deletion strains, locus YPL055C, strain LGE1, stronger effect = lower value
[25] = S. cerevisiae deletion strains, locus YPL241C, strain CIN2, stronger effect = lower value
[26] = S. cerevisiae deletion strains, locus YPR135W, strain CTF4, stronger effect = lower value

Measured: normalized growth

CCCc1cc(C(=O)Nc2ccc(N(CC)CC)cc2)nn1-c1ccccc1
active: S. cerevisiae deletion strains, locus YDL134C, strain PPH21, stronger effect = lower value 0.873 | [5] 0.895 | [7] 0.276 | [19] 0.275 | S. cerevisiae deletion strains, locus YOL006C, strain TOP1, stronger effect = lower value 0.626
inactive: [1] 0.98 | [2] 0.983 | [3] 0.981 | [4] 0.966 | [6] 0.975 | [8] 0.981 | [9] 0.991 | [10] 0.973 | [11] 0.967 | S. cerevisiae deletion strains, locus YKL190W, strain CNB1, stronger effect = lower value 0.96 | [12] 1 | [13] 0.982 | [14] 0.813 | [15] 0.915 | [16] 0.911 | [17] 0.999 | [18] 0.991 | [20] 0.987 | [21] 0.884 | [22] 0.991 | [23] 0.89 | [24] 0.973 | [25] 0.92 | [26] 0.718 | S. cerevisiae strains, strain wild type, stronger effect = lower value 0.922

O=C(NC(c1ccccc1)C(N=Cc1ccccc1)c1ccccc1)c1ccccc1 (centres undefined)
inactive: [1] 1 | [2] 1.02 | S. cerevisiae deletion strains, locus YCL061C, strain MRC1, stronger effect = lower value 1.02 | [3] 1 | [4] 0.959 | [5] 1.03 | [6] 1.01 | S. cerevisiae deletion strains, locus YGR229C, strain SMI1, stronger effect = lower value 1.02 | [7] 1.05 | [8] 1 | [9] 1.02 | [10] 1.02 | [11] 1.01 | [12] 1.04 | [13] 1.03 | [14] 1.03 | [15] 1.1 | [16] 1.01 | [17] 1.01 | [18] 0.978 | [19] 0.999 | [20] 0.998 | [21] 1.05 | [22] 1 | [23] 1.02 | [24] 0.917 | [25] 1.01 | [26] 1.01

C(=NC(N=Cc1ccccc1)c1ccccc1)c1ccccc1 (centres undefined)
inactive: S. cerevisiae deletion strains, locus YAR019C, strain CDC15, stronger effect = lower value 0.983 | S. cerevisiae deletion strains, locus YBL105C, strain PKC1, stronger effect = lower value 0.991 | S. cerevisiae deletion strains, locus YBR135W, strain CKS1, stronger effect = lower value 0.986 | S. cerevisiae deletion strains, locus YBR136W, strain MEC1, stronger effect = lower value 0.977 | S. cerevisiae deletion strains, locus YBR160W, strain CDC28, stronger effect = lower value 0.989 | S. cerevisiae deletion strains, locus YDL017W, strain CDC7, stronger effect = lower value 0.99 | S. cerevisiae deletion strains, locus YDL028C, strain MPS1, stronger effect = lower value 0.984 | [3] 0.994 | S. cerevisiae deletion strains, locus YDL108W, strain KIN28, stronger effect = lower value 0.976 | S. cerevisiae deletion strains, locus YDL132W, strain cdc53, stronger effect = lower value 0.992 | S. cerevisiae deletion strains, locus YDL214C, strain PRR2, stronger effect = lower value 0.956 | S. cerevisiae deletion strains, locus YDR052C, strain DBF4, stronger effect = lower value 0.989 | S. cerevisiae deletion strains, locus YDR054C, strain cdc34, stronger effect = lower value 0.991 | S. cerevisiae deletion strains, locus YDR226W, strain ADK1, stronger effect = lower value 0.992 | S. cerevisiae deletion strains, locus YDR477W, strain SNF1, stronger effect = lower value 0.963 | S. cerevisiae deletion strains, locus YER123W, strain YCK3, stronger effect = lower value 0.937 | S. cerevisiae deletion strains, locus YER133W, strain GLC7, stronger effect = lower value 0.971 | S. cerevisiae deletion strains, locus YFL009W, strain cdc4, stronger effect = lower value 0.992 | S. cerevisiae deletion strains, locus YFL029C, strain CAK1, stronger effect = lower value 0.981 | S. cerevisiae deletion strains, locus YFR003C, strain YPI1, stronger effect = lower value 0.989 | S. cerevisiae deletion strains, locus YFR019W, strain FAB1, stronger effect = lower value 0.962 | S. cerevisiae deletion strains, locus YFR028C, strain CDC14, stronger effect = lower value 0.995 | S. cerevisiae deletion strains, locus YGR040W, strain KSS1, stronger effect = lower value 0.958 | S. cerevisiae deletion strains, locus YGR052W, strain FMP48, stronger effect = lower value 1.03 | S. cerevisiae deletion strains, locus YGR092W, strain DBF2, stronger effect = lower value 0.974 | [7] 0.919 | S. cerevisiae deletion strains, locus YHR079C, strain IRE1, stronger effect = lower value 0.934 | S. cerevisiae deletion strains, locus YHR082C, strain KSP1, stronger effect = lower value 0.986 | S. cerevisiae deletion strains, locus YHR205W, strain SCH9, stronger effect = lower value 0.894 | S. cerevisiae deletion strains, locus YIL147C, strain SLN1, stronger effect = lower value 0.984 | S. cerevisiae deletion strains, locus YJL095W, strain BCK1, stronger effect = lower value 0.918 | S. cerevisiae deletion strains, locus YJL128C, strain PBS2, stronger effect = lower value 0.961 | S. cerevisiae deletion strains, locus YJL157C, strain FAR1, stronger effect = lower value 0.977 | S. cerevisiae deletion strains, locus YJR016C, strain ILV3, stronger effect = lower value 0.997 | S. cerevisiae deletion strains, locus YJR066W, strain TOR1 (second series), stronger effect = lower value 0.937 | S. cerevisiae deletion strains, locus YJR066W, strain TOR1, stronger effect = lower value 0.973 | S. cerevisiae deletion strains, locus YKL048C, strain ELM1, stronger effect = lower value 0.957 | S. cerevisiae deletion strains, locus YKL067W, strain YNK1, stronger effect = lower value 0.956 | S. cerevisiae deletion strains, locus YKL101W, strain HSL1, stronger effect = lower value 0.941 | S. cerevisiae deletion strains, locus YKL193C, strain SDS22, stronger effect = lower value 0.995 | S. cerevisiae deletion strains, locus YKL203C, strain TOR2, stronger effect = lower value 1.02 | S. cerevisiae deletion strains, locus YLR133W, strain CKI1, stronger effect = lower value 0.958 | S. cerevisiae deletion strains, locus YLR403W, strain SFP1, stronger effect = lower value 0.945 | S. cerevisiae deletion strains, locus YML070W, strain DAK1, stronger effect = lower value 0.947 | S. cerevisiae deletion strains, locus YMR001C, strain CDC5, stronger effect = lower value 0.995 | S. cerevisiae deletion strains, locus YMR205C, strain PFK2 (second series), stronger effect = lower value 0.953 | S. cerevisiae deletion strains, locus YMR277W, strain FCP1, stronger effect = lower value 0.998 | S. cerevisiae deletion strains, locus YNL006W, strain LST8, stronger effect = lower value 0.994 | S. cerevisiae deletion strains, locus YNL020C, strain ARK1, stronger effect = lower value 0.966 | S. cerevisiae deletion strains, locus YNL161W, strain CBK1, stronger effect = lower value 0.992 | S. cerevisiae deletion strains, locus YNL183C, strain NPR1, stronger effect = lower value 0.946 | S. cerevisiae deletion strains, locus YNL207W, strain RIO2, stronger effect = lower value 0.983 | S. cerevisiae deletion strains, locus YNL222W, strain SSU72, stronger effect = lower value 0.99 | S. cerevisiae deletion strains, locus YNL307C, strain MCK1 (second series), stronger effect = lower value 0.964 | S. cerevisiae deletion strains, locus YOL078W, strain AVO1, stronger effect = lower value 0.992 | S. cerevisiae deletion strains, locus YOL136C, strain PFK27, stronger effect = lower value 0.968 | S. cerevisiae deletion strains, locus YOR061W, strain CKA2, stronger effect = lower value 0.942 | S. cerevisiae deletion strains, locus YOR119C, strain RIO1, stronger effect = lower value 0.972 | S. cerevisiae deletion strains, locus YOR231W, strain MKK1, stronger effect = lower value 0.911 | S. cerevisiae deletion strains, locus YOR329C, strain SCD5, stronger effect = lower value 0.989 | S. cerevisiae deletion strains, locus YPL031C, strain PHO85, stronger effect = lower value 0.962 | S. cerevisiae deletion strains, locus YPL153C, strain RAD53, stronger effect = lower value 0.955 | S. cerevisiae deletion strains, locus YPL204W, strain HRR25, stronger effect = lower value 0.976 | S. cerevisiae deletion strains, locus YPL209C, strain IPL1, stronger effect = lower value 0.99 | S. cerevisiae deletion strains, locus YPL256C, strain CLN2, stronger effect = lower value 0.913 | S. cerevisiae deletion strains, locus YPR025C, strain CCL1, stronger effect = lower value 0.991 | S. cerevisiae deletion strains, locus YPR106W, strain ISR1, stronger effect = lower value 0.99 | S. cerevisiae deletion strains, locus YPR111W, strain DBF20, stronger effect = lower value 0.985 | S. cerevisiae deletion strains, strain NNK1, stronger effect = lower value 0.981 | S. cerevisiae deletion strains, strain TSCII, stronger effect = lower value 0.991
active: S. cerevisiae deletion strains, locus YLR113W, strain HOG1, stronger effect = lower value 0.856
